Data taken from PubChem BioAssay.
Where “and” joins values, the source holds several entries; their conditions need not be identical. Equal entries are not always repeated. Inconclusive results are not listed. Calls of active or inactive are those of the source.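 Rule for the calls, unless noted: active = response below a set limit, under 55% cells CD8-positive and vesicle-bound, and CD8 cells' 90th-percentile brightness under 279; inactive = the rest.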

Tests used:
[1] = rapamycin-like changes in RPL19A-GFP expression – cell-based, S. cerevisiae, multiplex flow cytometry, primary screen (AID 1862; in the data active = percent of DMSO control GFP below about 86%;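 note: lower values mimic rapamycin by blocking the RPL19A rise seen in DMSO cells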); settings: S. cerevisiae RPL19A-GFP strain, flow cytometry fluorescence, 3 h; at 10 µM; stronger effect = lower value
[2] = TOR pathway GLN3 branch reporter MEP2-GFP changes – S. cerevisiae, multiplex flow cytometry, primary screen (AID 1867;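 active = GFP response, as percent of the DMSO control, above the screen-wide mean plus 3 SD, about 139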;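 note: median GFP channel fluorescence of barcode-gated MEP2-GFP cells measured by flow cytometry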); settings: S. cerevisiae MEP2-GFP strain, 3 h, at 10 µM, stronger effect = higher value, 100% means same as DMSO wells
[3] = TOR pathway RTG branch CIT2 reporter changes – S. cerevisiae, GFP fusion, multiplex flow cytometry, primary screen (AID 1870;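 active = percent response above a set limit, the screen-wide mean plus 3 SD, cut at about 130% in these data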;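 note: barcoded CIT2-GFP strain pooled with four other GFP strains with rapamycin as positive control; median GFP fluorescence per well over plate mean of DMSO wells so 100% = DMSO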); settings: S. cerevisiae CIT2-GFP expression, 3 h, at 10 µM, stronger effect = higher value
[4] = TOR pathway LAP4-GFP level changes – S. cerevisiae, multiplex flow cytometry, primary screen (AID 1873;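 active = GFP signal, as percent of the solvent control, above the screen mean plus 3 SD, about 149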); settings: S. cerevisiae LAP4-GFP expression, 3 h, at 10 µM, stronger effect = higher value
[5] = yeast AGP1-GFP level changes, GLN3 branch – cell-based, multiplex flow cytometry, S. cerevisiae, primary screen (AID 1887;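 active = GFP signal above the screen-wide mean plus 3 SD, that is over about 124.5% of the solvent control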;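 note: AGP1-GFP fusion strain of S. cerevisiae within a five-strain barcoded multiplex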); settings: 3 h, at 10 µM, stronger effect = higher value
[6] = reduced mouse 2C T cell binding to pMHC/ICAM-1 vesicles – MLPCN validation set, flow cytometry, LFA-1/ICAM-1 modulator project, pilot screen (AID 2523); settings: 2C mouse CD8+ T cells, at 7 µM, stronger effect = lower value; double positive events: measured here: CD8+/vesicle+ event percentage;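 for vesicle binding response: mean PE anti-B7-1 fluorescence of CD8+ cells relative to row control; 100% = QL9-loaded vesicles with DMSO vehicle in the same plate row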
[7] = target: Integrin beta-1 (Homo sapiens) + Integrin alpha-4 (Homo sapiens) (UniProt P13612+P05556); assay: alpha4beta1 integrin LIBS antibody binding reduction – U937 cells, HUTS-21 mAb, flow cytometry, validation set, VLA-4 allosteric modulator project, pilot screen (AID 2674;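 active = inhibition above 50%, about 3 SD of the validation set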;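 note: antibody binding induced by the VLA-4 ligand LDV present at three times its Kd; 0% = LDV ligand with antibody and no compound and 100% = antibody without LDV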); settings: HUTS-21 LIBS mAb binding, at 6.7 µM, stronger effect = higher value, binding induced by LDV ligand
Sequence of Integrin beta-1 (Homo sapiens) + Integrin alpha-4 (Homo sapiens) (P05556 whole entry, looked up): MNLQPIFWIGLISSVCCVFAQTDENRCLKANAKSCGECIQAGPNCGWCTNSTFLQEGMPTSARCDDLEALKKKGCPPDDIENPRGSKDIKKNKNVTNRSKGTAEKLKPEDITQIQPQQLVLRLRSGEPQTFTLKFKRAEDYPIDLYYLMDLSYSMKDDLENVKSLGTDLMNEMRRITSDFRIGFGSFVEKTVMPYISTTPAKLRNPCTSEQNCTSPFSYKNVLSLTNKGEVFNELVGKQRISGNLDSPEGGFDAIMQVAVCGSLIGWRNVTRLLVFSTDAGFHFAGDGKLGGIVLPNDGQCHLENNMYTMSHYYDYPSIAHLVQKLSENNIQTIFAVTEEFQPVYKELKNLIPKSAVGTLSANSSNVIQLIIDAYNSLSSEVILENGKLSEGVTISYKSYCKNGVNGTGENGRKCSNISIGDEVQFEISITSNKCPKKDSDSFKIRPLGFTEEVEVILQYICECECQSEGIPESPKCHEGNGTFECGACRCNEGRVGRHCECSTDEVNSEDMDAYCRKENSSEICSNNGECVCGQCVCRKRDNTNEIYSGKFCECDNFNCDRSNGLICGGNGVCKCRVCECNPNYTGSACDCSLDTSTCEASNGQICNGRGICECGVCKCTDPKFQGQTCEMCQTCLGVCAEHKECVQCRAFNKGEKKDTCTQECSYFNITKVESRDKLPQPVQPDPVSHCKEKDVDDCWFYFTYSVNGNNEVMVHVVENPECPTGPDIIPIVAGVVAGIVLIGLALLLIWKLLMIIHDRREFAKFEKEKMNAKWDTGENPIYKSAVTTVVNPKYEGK
Sequence of Integrin beta-1 (Homo sapiens) + Integrin alpha-4 (Homo sapiens) (P13612 whole entry, looked up): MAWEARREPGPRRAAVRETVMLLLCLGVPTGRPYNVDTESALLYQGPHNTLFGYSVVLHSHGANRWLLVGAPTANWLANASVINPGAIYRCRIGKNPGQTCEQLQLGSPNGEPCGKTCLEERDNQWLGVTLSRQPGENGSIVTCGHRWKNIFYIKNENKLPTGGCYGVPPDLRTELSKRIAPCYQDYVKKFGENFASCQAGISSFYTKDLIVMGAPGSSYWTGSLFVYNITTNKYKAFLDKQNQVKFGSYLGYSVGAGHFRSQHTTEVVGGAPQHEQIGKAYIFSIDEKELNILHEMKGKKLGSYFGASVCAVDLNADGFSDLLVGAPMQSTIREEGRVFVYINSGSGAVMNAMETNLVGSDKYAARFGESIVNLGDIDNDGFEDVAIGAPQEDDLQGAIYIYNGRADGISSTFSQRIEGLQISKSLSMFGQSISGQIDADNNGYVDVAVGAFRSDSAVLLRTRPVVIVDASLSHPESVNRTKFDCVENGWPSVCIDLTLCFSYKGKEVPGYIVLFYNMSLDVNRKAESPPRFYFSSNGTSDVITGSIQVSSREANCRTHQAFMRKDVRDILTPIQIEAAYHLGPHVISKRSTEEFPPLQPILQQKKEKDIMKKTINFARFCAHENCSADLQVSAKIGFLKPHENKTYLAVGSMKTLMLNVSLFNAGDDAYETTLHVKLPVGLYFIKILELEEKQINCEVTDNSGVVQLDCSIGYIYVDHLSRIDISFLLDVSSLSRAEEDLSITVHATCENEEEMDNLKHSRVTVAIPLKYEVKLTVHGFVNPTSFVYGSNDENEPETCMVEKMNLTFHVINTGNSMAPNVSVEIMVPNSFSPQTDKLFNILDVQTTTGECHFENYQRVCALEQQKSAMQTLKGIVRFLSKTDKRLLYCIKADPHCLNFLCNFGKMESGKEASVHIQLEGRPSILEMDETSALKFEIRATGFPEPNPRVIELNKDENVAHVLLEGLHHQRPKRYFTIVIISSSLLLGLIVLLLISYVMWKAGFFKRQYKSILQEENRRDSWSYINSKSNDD

[8] = calorie-restriction mimetic ROS inhibitors, yeast – validation compound set, pilot screen (AID 2706;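 active = superoxide response below 65% of plate, a cut near 3 SD across the whole screen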;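 note: yeast exposed to compound for one week at 30 degrees C before staining; 100% = mean of all compound wells on the same plate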); settings: S. cerevisiae aging, superoxide DHE fluorescence; at 10 µM; stronger effect = lower value
[9] = target: Beta-adrenergic receptor kinase 1 (Homo sapiens) (UniProt P25098); assay: GRK2 binders displacing RNA aptamer, biochemical, validation, human GRK2, bead flow cytometry (AID 488806;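 active = aptamer binding inhibition above 30%, about 3 SD of noise from non-fluorescent compounds; inactive = inhibition at or below 30%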); settings: bead-bound GRK2, FAM-aptamer displacement, at 10 µM, stronger effect = higher value
Sequence of Beta-adrenergic receptor kinase 1 (Homo sapiens) (P25098 whole entry, looked up): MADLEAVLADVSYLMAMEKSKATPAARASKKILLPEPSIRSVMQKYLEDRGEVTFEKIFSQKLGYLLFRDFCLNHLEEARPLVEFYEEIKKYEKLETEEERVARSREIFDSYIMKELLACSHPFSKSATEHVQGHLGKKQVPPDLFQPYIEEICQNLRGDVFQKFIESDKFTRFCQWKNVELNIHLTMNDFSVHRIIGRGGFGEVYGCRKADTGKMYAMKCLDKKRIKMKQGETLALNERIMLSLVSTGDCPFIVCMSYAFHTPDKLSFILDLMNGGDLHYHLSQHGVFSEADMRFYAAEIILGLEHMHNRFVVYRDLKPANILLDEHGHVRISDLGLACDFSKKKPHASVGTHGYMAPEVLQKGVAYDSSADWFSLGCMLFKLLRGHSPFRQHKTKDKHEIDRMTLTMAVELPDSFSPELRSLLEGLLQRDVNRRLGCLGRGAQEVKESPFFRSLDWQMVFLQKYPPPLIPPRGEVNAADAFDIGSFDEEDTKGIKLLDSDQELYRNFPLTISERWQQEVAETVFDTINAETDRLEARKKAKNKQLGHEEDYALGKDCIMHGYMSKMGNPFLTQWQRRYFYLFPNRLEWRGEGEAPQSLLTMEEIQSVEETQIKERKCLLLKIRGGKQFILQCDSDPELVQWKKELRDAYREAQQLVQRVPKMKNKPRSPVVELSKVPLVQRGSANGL

[10] = target: Beta-2 adrenergic receptor (Homo sapiens) (UniProt P07550); assay: agonist-induced loss of surface beta2AR – cell-based, FAP fluorogen, flow cytometry, validation set, pilot screen (AID 504459;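 active = percent response above 42, roughly 3 SD of non-fluorescent test compounds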;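 note: agonist-driven loss of surface beta2AR via internalization measured by FAP dye flow cytometry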); settings: Am2.2-beta2AR cells, at 10 µM, stronger effect = higher value
Sequence of Beta-2 adrenergic receptor (Homo sapiens) (P07550 whole entry, looked up): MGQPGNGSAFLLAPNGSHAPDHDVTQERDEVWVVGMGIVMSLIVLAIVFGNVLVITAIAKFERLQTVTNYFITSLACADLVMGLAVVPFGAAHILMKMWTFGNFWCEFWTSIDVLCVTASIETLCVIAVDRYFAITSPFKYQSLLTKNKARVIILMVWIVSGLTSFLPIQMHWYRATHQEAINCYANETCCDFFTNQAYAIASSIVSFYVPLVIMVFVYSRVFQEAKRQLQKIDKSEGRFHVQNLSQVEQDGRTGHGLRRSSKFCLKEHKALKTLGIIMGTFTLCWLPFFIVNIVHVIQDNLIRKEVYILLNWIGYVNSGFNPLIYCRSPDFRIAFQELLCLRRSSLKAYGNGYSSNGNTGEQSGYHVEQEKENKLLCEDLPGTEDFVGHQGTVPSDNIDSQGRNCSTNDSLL

[11] = target: AP-2 complex subunit beta (Homo sapiens) (UniProt P63010); assay: beta-arrestin/AP2 interaction blockers – biochemical, validation set, GST-AP2 beads, flow cytometry, pilot screen (AID 504541;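 active = inhibition above 54%, about 3 SD of non-fluorescent compounds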;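 note: AP2 carries R879A mutation and is captured from E. coli lysate; bead-bound FITC arrestin peptide fluorescence measuring arrestin peptide binding to AP2; 0% = DMSO wells and 100% = excess unlabeled arrestin peptide control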); settings: FITC arrestin peptide, at 10 µM, stronger effect = higher value, AP2 beta2 appendage fragment, R879A mutant
Sequence of AP-2 complex subunit beta (Homo sapiens) (P63010 whole entry, looked up, the tested form may be a part, one chain of several): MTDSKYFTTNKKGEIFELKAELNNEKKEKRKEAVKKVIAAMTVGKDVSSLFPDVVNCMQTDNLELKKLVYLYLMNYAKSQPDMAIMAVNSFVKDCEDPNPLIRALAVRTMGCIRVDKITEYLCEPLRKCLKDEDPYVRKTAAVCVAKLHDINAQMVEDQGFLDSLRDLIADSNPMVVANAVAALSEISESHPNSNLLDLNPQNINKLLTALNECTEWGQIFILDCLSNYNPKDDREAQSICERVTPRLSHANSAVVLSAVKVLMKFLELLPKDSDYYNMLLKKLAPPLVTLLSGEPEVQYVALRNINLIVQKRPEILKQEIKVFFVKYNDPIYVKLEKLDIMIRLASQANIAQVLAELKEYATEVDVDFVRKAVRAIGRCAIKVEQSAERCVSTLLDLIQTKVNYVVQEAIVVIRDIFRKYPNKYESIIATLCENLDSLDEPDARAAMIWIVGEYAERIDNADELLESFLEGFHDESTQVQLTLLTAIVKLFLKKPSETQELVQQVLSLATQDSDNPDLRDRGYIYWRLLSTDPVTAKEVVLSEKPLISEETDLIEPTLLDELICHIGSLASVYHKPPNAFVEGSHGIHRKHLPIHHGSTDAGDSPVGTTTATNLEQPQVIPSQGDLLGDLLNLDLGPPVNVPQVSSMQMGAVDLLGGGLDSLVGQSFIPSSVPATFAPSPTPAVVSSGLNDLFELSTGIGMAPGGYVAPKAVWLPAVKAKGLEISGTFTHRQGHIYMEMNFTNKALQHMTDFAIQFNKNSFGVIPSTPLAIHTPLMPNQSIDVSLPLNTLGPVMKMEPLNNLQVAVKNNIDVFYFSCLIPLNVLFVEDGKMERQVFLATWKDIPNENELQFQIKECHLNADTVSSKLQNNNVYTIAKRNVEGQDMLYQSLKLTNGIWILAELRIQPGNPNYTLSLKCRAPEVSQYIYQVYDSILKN

[12] = cytosolic pH regulators acting via V-ATPase – S. cerevisiae, pHLuorin, HTS validation (AID 504600; in the data active = response above about 15%;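 note: plate controls were DMSO for no effect and reference compound for full effect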); settings: V-ATPase proton transport, at 10 µM, stronger effect = higher value
[13] = test system: anti-desmoglein-3 scFv antibody binding to human DSG3; assay: blockers of pathogenic pemphigus antibody–desmoglein-3 binding – biochemical, validation compound set, bead-based, flow cytometry, pilot screen (AID 588368;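 active = binding below the plate cutoff, the plate median minus 3 SD, with a reading above zero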;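 note: signal is the median channel fluorescence of bead-bound GFP antibody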); settings: Protein G beads, DSG3-Fc, scFv-GFP binding, at 10 µM, stronger effect = lower value
[14] = Nile Red efflux blockade in pump-expressing yeast – validation compound set, multiplex, phenotypic, pilot screen (AID 588506;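 active = efflux inhibition above 0.42, the validation set average plus 4 SD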;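 note: Nile Red retained in cells so higher fluorescence means more efflux inhibition; 0 = negative control wells and 1 = enniatin B 25 µM full block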); settings: S. cerevisiae pump-expressing triplex, Nile Red efflux flow cytometry; at 10 µM; stronger effect = higher value; the pumps come from Candida albicans
[15] = target: ATP-binding cassette sub-family B member 6 (Homo sapiens) (UniProt Q9NP58); assay: blockers of ABCB6-driven porphyrin uptake – K562-ABCB6 cells, flow cytometry, validation set, pilot screen (AID 588550;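 active = inhibition above the screen-wide mean plus 3 SD, about 51%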;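 note: 0% = DMSO wells and 100% = benzethonium chloride 70 µM positive control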); settings: K562-ABCB6 porphyrin accumulation, 1 h, at 10 µM, stronger effect = higher value
Sequence of ATP-binding cassette sub-family B member 6 (Homo sapiens) (Q9NP58 whole entry, looked up): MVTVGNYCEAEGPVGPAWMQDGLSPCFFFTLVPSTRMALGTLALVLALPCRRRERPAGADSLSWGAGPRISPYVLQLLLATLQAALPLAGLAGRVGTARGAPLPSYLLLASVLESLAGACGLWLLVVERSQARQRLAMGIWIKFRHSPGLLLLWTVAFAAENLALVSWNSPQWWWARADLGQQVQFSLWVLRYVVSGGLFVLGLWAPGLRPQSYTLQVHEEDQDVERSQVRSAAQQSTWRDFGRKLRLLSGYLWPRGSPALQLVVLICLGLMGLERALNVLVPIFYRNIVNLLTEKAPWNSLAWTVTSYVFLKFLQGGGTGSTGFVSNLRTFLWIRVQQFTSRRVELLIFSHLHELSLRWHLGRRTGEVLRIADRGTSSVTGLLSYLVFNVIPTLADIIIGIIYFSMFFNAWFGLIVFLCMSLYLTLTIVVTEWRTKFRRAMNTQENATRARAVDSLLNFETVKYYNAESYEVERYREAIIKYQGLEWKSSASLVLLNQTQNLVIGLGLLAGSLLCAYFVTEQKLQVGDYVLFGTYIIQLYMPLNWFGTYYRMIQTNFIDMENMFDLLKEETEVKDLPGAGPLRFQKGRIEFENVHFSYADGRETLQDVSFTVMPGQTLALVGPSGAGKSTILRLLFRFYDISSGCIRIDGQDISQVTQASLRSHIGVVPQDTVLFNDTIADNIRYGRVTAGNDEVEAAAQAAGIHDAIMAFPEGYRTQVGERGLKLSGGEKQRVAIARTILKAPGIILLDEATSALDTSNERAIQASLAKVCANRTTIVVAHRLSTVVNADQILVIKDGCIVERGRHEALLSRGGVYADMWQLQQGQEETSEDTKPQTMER

[16] = AML differentiation inducers, ER-HoxA9 marrow cells – cell-based, GFP/MAC1 double positive, flow cytometry, validation set, primary screen (AID 588685;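 active = differentiation response of at least 50%, scaled between solvent and reference control, from cells with both markers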;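 note: compound exposure lasts four days before antibody staining and flow analysis; 0% = DMSO wells and 100% = 5 µM fulvestrant positive control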); settings: stronger effect = higher value, normalized: vehicle 0, fulvestrant 100

Structure (SMILES) | percent of DMSO control GFP [1] | GFP response vs DMSO [2] | percent response of DMSO control [3] | GFP response vs DMSO [4] | GFP response, % of DMSO [5] | double positive events [6] | vesicle binding response [6] | inhibition [7] | superoxide response (% of plate) [8] | aptamer binding inhibition [9] | response [10] | inhibition [11] | response [12] | binding (% of control) [13] | efflux inhibition (fraction of control) [14] | inhibition [15] | differentiation response [16]
CC(OC(=O)c1cc(=O)[nH]c2ccccc12)C(=O)c1ccccc1 (stereo not drawn) | 99.6% (inactive) | 101% (inactive) | 106% (inactive) | 107% (inactive) | 105% (inactive) | 58.9% | 174% (inactive) | -15.8% (inactive) | 96.4% (inactive) | -2% (inactive) | 1.78% (inactive) | -9.56% (inactive) | 0.61% (inactive) | 106% (inactive) | -0.61 (inactive) | 41% (inactive) | -4.57% (inactive)
CCOC(=O)N1c2ccccc2C=CC1OCC (stereo not drawn) | 103% (inactive) | 97.7% (inactive) | 102% (inactive) | 108% (inactive) | 109% (inactive) | 57% | 109% (inactive) | 2.93% (inactive) | 110% (inactive) | 3% (inactive) | 2.04% (inactive) | -6.59% (inactive) | -0.43% (inactive) | 103% (inactive) | -0.29 (inactive) | -3% (inactive) | -13.3% (inactive)
COC(=O)C1=CN(Cc2cccs2)C=C(C(=O)OC)C1c1cccc(Cl)c1 | 103% (inactive) | 107% (inactive) | 98.2% (inactive) | 92.3% (inactive) | 97.2% (inactive) | 61.5% | 186% (inactive) | 14% (inactive) | 103% (inactive) | 5% (inactive) | 9.92% (inactive) | 2.7% (inactive) | -0.61% (inactive) | 99.5% (inactive) | 0.26 (inactive) | 6% (inactive) | 6.49% (inactive)
CC1(C)c2ccccc2N2CC(=O)NC21/C=C/c1ccco1 (stereo not drawn) | 101% (inactive) | 113% (inactive) | 110% (inactive) | 100% (inactive) | 96.2% (inactive) | 64.1% | 87.6% (inactive) | -23.9% (inactive) | 109% (inactive) | 0% (inactive) | 5.81% (inactive) | -7.94% (inactive) | -1.22% (inactive) | 107% (inactive) | -0.16 (inactive) | -36% (inactive) | -3.11% (inactive)
CC(NC(=O)OCc1ccccc1)C(=O)N1CC(O)CC1C(=O)O (stereo not drawn) | 103% (inactive) | 112% (inactive) | 90.1% (inactive) | 105% (inactive) | 103% (inactive) | 62.9% | 182% (inactive) | 6.4% (inactive) | 97.5% (inactive) | 3% (inactive) | 9.77% (inactive) | 31.1% (inactive) | -4.2% (inactive) | 99.5% (inactive) | 0.8 (active) | 4% (inactive) | 29.6% (inactive)
c1ccc(CN(CC2=NCCN2)c2ccccc2)cc1 | 87.8% (inactive) | 138% (inactive) | 101% (inactive) | 78.7% (inactive) | 84.3% (inactive) | 64.5% and 68.1% | 273% (inactive) and 176% (inactive) | -56.6% (inactive) and -2.27% (inactive) | 93.5% (inactive) and 98.7% (inactive) | 1% (inactive) and 2% (inactive) | 7.43% (inactive) and -2.34% (inactive) | 0.2% (inactive) and -12.4% (inactive) | -4.75% (inactive) and 1.48% (inactive) | 111% (inactive) and 102% (inactive) | -0.35 (inactive) and -0.31 (inactive) | -5% (inactive) and 12% (inactive) | 15.6% (inactive) and -8.19% (inactive)
CC(C)CC1c2[nH]c3ccccc3c2CCN1C(=O)CCC(=O)N(C)C (stereo not drawn) | 90.9% (inactive) | 117% (inactive) | 107% (inactive) | 79.2% (inactive) | 93.1% (inactive) | 80.7% | 264% (inactive) | 3.55% (inactive) | 104% (inactive) | 4% (inactive) | 6.34% (inactive) | -2.59% (inactive) | -2.43% (inactive) | 104% (inactive) | -0.31 (inactive) | 12% (inactive) | -6.55% (inactive)
O=C(Oc1ccc2c3c(c(=O)oc2c1)CCCC3)c1ccco1 | 101% (inactive) | 101% (inactive) | 96% (inactive) | 102% (inactive) | 85% (inactive) | 62.5% | 126% (inactive) | -6.04% (inactive) | 99.3% (inactive) | 5% (inactive) | 5.57% (inactive) | 11.5% (inactive) | 0.75% (inactive) | 96.5% (inactive) | 0.62 (active) | 6% (inactive) | -5.68% (inactive)
CC12CCC(C(=O)N(CCC#N)CCC#N)(CC1=O)C2(C)C (stereo not drawn) | 100% (inactive) | 106% (inactive) | 95.8% (inactive) | 113% (inactive) | 108% (inactive) | 61.1% | 5730% (inactive) | 6.4% (inactive) | 98% (inactive) | 3% (inactive) | -1.84% (inactive) | 44.5% (inactive) | 0.52% (inactive) | 100% (inactive) | -0.03 (inactive) | 9% (inactive) | 2.4% (inactive)
